Data as given in PubChem BioAssay AID652054 (National Center for Advancing Translational Sciences (NCATS), 2013).
Out of some 360,000 compounds screened, about 9,100 (2.5%) were called active. Inconclusive results (about 4%) are left out. No stated cut-off is given here; in the data, active means max response below about -50%; inconclusive means no clear call, values can overlap the other calls; inactive means above that. This excerpt belongs to a sample that is enriched for actives.

biological target: D(3) dopamine receptor (Homo sapiens) (UniProt P35462); test: qHTS of D3 Dopamine Receptor Antagonist: qHTS; conditions: D3R cells, DiscoveRx beta-arrestin luminescence, antagonist mode; hits give low values
Sequence (P35462 whole entry, looked up): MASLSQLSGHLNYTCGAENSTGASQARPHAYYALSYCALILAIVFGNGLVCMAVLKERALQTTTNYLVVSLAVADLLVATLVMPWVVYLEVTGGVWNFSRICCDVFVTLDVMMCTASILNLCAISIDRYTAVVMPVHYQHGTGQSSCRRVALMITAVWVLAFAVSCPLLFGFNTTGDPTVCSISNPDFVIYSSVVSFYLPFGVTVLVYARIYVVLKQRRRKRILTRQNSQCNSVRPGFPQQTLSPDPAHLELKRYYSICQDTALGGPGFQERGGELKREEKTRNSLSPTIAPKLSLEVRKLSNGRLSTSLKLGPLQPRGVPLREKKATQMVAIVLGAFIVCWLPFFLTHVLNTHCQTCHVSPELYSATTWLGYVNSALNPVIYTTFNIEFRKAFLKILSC
Outline: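 Cells plated overnight at 1500 cells/well, then exposed to library compounds with dopamine controls for 90 minutes at 37 degrees C. DiscoveRx reagent added for 30–60 minutes at room temperature; luminescence read, quantitative HTS format.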
On the % scale 0 is the no-effect control and ±100 the full control effect.

Structure (SMILES)	max response, negative = inhibition
COc1cc(=O)[nH]c(=O)n1C(=O)Cc1ccccc1	-54.3% (active)
O=C1c2ccccc2C(=O)C1C(=O)C1CC1	4.87% (inactive)
CCc1ccc2c(c1)C1(NN=C(c3ccccc3)S1)C(=O)N2 (stereo not given)	-60.6% (active)
COc1ccc(C(=O)N2CCCCC2c2cc(C(=O)Nc3ccc(F)c(Cl)c3)no2)cc1 (stereo not given)	-6.17% (inactive)
Cc1nnc(SCC(=O)Nc2cccc(N)c2)n1-c1ccccc1	9.89% (inactive)
CCOC(=O)[C@]12CCCC=C1N(CCC1=CCCCC1)C(=O)[C@H](CC(=O)N1CCN(C(=O)c3ccco3)CC1)C2	0% (inactive)
CCc1ccccc1NC(=O)[C@@H]1CCC(=O)N1C1OC(=O)c2c1ccc(OC)c2OC (stereo not given in full)	-18.1% (inactive)
O=C(CCN1CCc2ccccc2C(O)(c2ccccc2)C1)c1ccc2c(c1)OCCO2 (stereo not given)	-73.7% (active)
CCC(=O)N1CCCC1(C)C(=O)Nc1ccc2c(c1)CCN2C(C)=O (stereo not given)	19.1% (inactive)
FC(F)(F)Oc1ccccc1C(c1nnnn1C1CCCCC1)N1CCN(C/C=C/c2ccccc2)CC1 (stereo not given)	-77.9% (active)
CCN(CC)CCN(C(=O)c1cccc([N+](=O)[O-])c1)c1nc2ccc(OC)cc2s1	8.97% (inactive)
CC1(C(=O)NS(=O)(=O)C2CC2)CCCN(C(=O)CSc2ccccc2)C1 (stereo not given)	0% (inactive)
Cc1cc(=O)oc(C)c1C(=O)NCc1ccc(F)cc1	-14.8% (inactive)
Cc1cccc(C)c1NC(=O)C(c1cccc(F)c1)N1CCN(C)CC1 (stereo not given)	-13.2% (inactive)
CCOC(=O)C1=CC[C@@H](c2ccncc2)N(S(=O)(=O)c2ccc(C)cc2)C1	-4.07% (inactive)
COC(=O)C1=C(C)N(C)C(=O)NC1c1ccc([N+](=O)[O-])o1 (stereo not given)	-10.8% (inactive)
Cc1cc2nc(-c3ccc(F)cc3)c(Cc3ccsc3)n2c(C)c1Br	28.2% (inactive)
COc1ccc(NC(=O)N2CCC(Cc3ccccc3)CC2)cc1	-18% (inactive)
CC(CNC(=O)c1ccc(Br)o1)NC(=O)c1ccc(Br)o1 (stereo not given)	-72.7% (active)
CCN(CC(=O)Nc1c(F)cccc1F)C(=O)c1ccc(Sc2nncn2C)c([N+](=O)[O-])c1	2.59% (inactive)
Cc1ccc(C(=O)N[C@H](C(=O)N2CCN(c3ncccn3)CC2)C(C)C)cc1	0% (inactive)
COc1ccc(CNC(=O)c2c(C)cc(=O)oc2C)cc1OC	2.8% (inactive)
COc1ccc(C(=O)C(OP(=O)(OC)OC)c2ccccc2OC)cc1 (stereo not given)	2.58% (inactive)

Structure (SMILES)	max response, negative = inhibition
O=C(N/N=C/c1ccc(O)cc1)/C(=C/c1ccc([N+](=O)[O-])cc1)NC(=O)c1ccccc1	-52.3% (active)
C[C@@H]1CN([C@@H](C)CO)C(=O)c2cc(NS(C)(=O)=O)ccc2O[C@@H](C)CCCCO[C@H]1CN(C)C(=O)Nc1ccc2c(c1)OCO2	-18.4% (inactive)
Cc1cccc(C)c1NC(=O)C(c1ccc(C(F)(F)F)cc1)n1c(=O)c(-c2ccco2)nc2ccccc21 (stereo not given)	-12.7% (inactive)
Cc1cccc(N(C(=O)Cn2nnc(-c3ccc(C)o3)n2)C(C(=O)NC2CCCC2)c2ccncc2)c1 (stereo not given)	12.8% (inactive)
Cn1c(-c2ccc(F)cc2)cnc1SCC(=O)NNC(=O)Cc1ccccc1	-14.6% (inactive)
Cn1c(Cc2cccc3ccccc23)nnc1SCC(=O)N1CCN(c2cccc(Cl)c2)CC1	0% (inactive)
O=C(Nc1ccc2c(c1)OCCO2)C(C1CC1)N1CCC(Cc2ccccc2)CC1 (stereo not given)	-73.1% (active)
O=C(C=CC(=O)Nc1ccc(F)cc1F)Nc1ccc(F)cc1F	4.55% (inactive)
COc1ccc(/C=N/NC(=O)Nc2ccc3nsnc3c2)c(OC)c1	-16.9% (inactive)
COc1ccc(C(C)(O)c2nc(-c3ccc(C)c(C)c3)cs2)cc1 (stereo not given)	-20.6% (inactive)
CCOc1ccc(NC(=O)N2CCN(CC)CC2)cc1	6.64% (inactive)
O=C(OC1CC2CC1[C@H]1CCCCN1C2=O)N1CCOCC1 (stereo not given in full)	3.81% (inactive)
O=C(NCc1cccnc1)c1cc(C2CCCN(C(=O)CCCc3ccccc3)C2)on1 (stereo not given)	33.8% (inactive)
CN(C)C(CNC(=O)Cc1ccc([N+](=O)[O-])cc1)c1ccccc1 (stereo not given)	-19% (inactive)
CC1(C(=O)NS(=O)(=O)c2cccs2)CCN1C(=O)Cc1ccc(-c2ccccc2)cc1 (stereo not given)	15.7% (inactive)
CC(=O)Nc1cc(-c2ccccc2N(C)C)cn2c(-c3ccc(F)c(Cl)c3)cnc12	-55.6% (active)
O=C(NCc1ccccc1)C1c2ccccc2OCC(=O)N1CCCN1CCOCC1 (stereo not given)	0.216% (inactive)
CC(C)C1Cc2[nH][nH]c(=O)c2C(c2ccc(Cl)cc2)O1 (stereo not given)	-0.765% (inactive)
CCc1nc2ccc(C(=O)N3CCN(S(=O)(=O)CC)CC3)cn2c1N(C=O)CCC(C)C	-18.9% (inactive)
CCN1C(=O)/C(=C\N2CCN(c3cccc(Cl)c3)CC2)SC1=S	-22.6% (inactive)
CCOc1cc(C)c(S(=O)(=O)NCc2ccccn2)cc1C	4.2% (inactive)
CC[C@@]12C(=O)N(c3ccccc3)C(=O)N1[C@H](c1ccc(Br)cc1)[C@@H]1C(=O)N(C(C)(C)C)C(=O)[C@@H]12	-54% (active)
CCc1nc2c(OCC(=O)C(C)(C)C)cccn2c1N(C)C(=O)c1ccccc1F	-24.2% (inactive)

Structure (SMILES)	max response, negative = inhibition
COc1ccc(C(=O)NC2=NCCS2)c(OC)c1	5.28% (inactive)
C[C@@H]1CN([C@@H](C)CO)C(=O)c2cc(Br)cnc2O[C@@H]1CN(C)C(=O)C1CCCCC1	22.5% (inactive)
COc1ccc(Cl)cc1NC(=O)CN(C)C(=O)c1cn(-c2ccccc2)nc1-c1cccs1	0.189% (inactive)
Cc1ccc(S(=O)(=O)N2C[C@@H](C)[C@]3(C2)[C@H](O)[C@H](OC(=O)NCc2ccccc2)C[C@H]2C(=O)N(c4ccccc4)C(=O)[C@H]23)cc1	18.6% (inactive)
CCCc1nc2c3ccccc3ccn2c1Cc1ccccc1C(F)(F)F	-26.6% (inactive)
Cc1cccc(C)c1NC(=O)CSc1nc2c([nH]1)c(=O)n(C)c(=O)n2C	-7.1% (inactive)
COc1cc(OC)c2ccc(=O)oc2c1C(CCN1CCN(c2ccccc2)CC1)c1ccc2c(c1)OCO2 (stereo not given)	-81.3% (active)
CCCN1C2CCCC1CC(NC(=O)c1cccc(OC)c1)C2 (stereo not given)	9.66% (inactive)
COc1cc(C)c(C)cc1S(=O)(=O)N1CCCc2ccccc21	-64.6% (active)
CC(=O)N(C1=C(Cl)C(=O)c2ccccc2C1=O)c1ccc(C(=O)O)cc1	-17.6% (inactive)
CCOC(=O)C1CCCN(C(=O)c2cccc3ccccc23)CC1 (stereo not given)	15.1% (inactive)
O=S1(=O)CCN(Cc2ccccc2)CC1	-8.1% (inactive)
CCCCNCCS(=O)(=O)NCc1ccccc1	-71.2% (active)
CC1(C2CC2)NC(=O)N(CC(=O)N2CCN(c3ccccc3F)CC2)C1=O (stereo not given)	-14.5% (inactive)
O=C(O)c1ccc([N+](=O)[O-])cc1Sc1ccsc1	-56.7% (active)
O=c1cc(CN2CCCCCCC2)c2c(ccc3ccccc32)o1	5.7% (inactive)
COc1ccc(C(C)C)cc1-c1ccc2nncn2c1	-20% (inactive)
CC1(C(=O)NS(=O)(=O)c2ccc(C#N)cc2)CCN1C(=O)CC1CCCC1 (stereo not given)	-19% (inactive)
COc1cc(C(CCN2CCN(c3ccccc3)CC2)c2c(OC)cc(OC)c3ccc(=O)oc23)cc(OC)c1OC (stereo not given)	-84.7% (active)
COC(=O)COc1ccc(S(=O)(=O)N2CCOCC2)cc1	20.2% (inactive)
CN(C)CC/C=C1\c2ccccc2CSc2ccccc21	-54.4% (active)
COc1ccccc1CNC(=O)c1cc(-c2cc(Cl)ccc2C)n[nH]1	3% (inactive)
COc1ccc(/C=C2\SC(=S)N(CCC(=O)N3CCOCC3)C2=O)cc1OC	-14.3% (inactive)

Structure (SMILES)	max response, negative = inhibition
N#Cc1c(-c2cccs2)nc(SCC(=O)c2ccc(Br)cc2)[nH]c1=O	4.64% (inactive)
CC(C)c1cccc(C(C)C)c1Nc1cn[nH]c1	157% (inactive)
COC(=O)CNC(=O)c1ccccc1[N+](=O)[O-]	16.4% (inactive)
CC(C)c1csc(CN2CCC(CO)(Cc3ccccc3)CC2)n1	-22% (inactive)
Cc1ccccc1Cn1c(C)c(C(=O)NCc2cccc(C(F)(F)F)c2)sc1=O	-29.9% (inactive)
CCOC(=O)C1(CC2CCCCO2)CCN(Cc2nc(-c3cccs3)oc2C)CC1 (stereo not given)	-99% (active)
CC(C)C1CC2=C(C(=O)OC(C)(C)O2)C(c2ccc(F)cc2)O1 (stereo not given)	-3.03% (inactive)
Cn1c(CCN2CCN(c3ccccn3)CC2)nc2cc(NS(=O)(=O)c3ccc(F)cc3)ccc21	0% (inactive)
Cc1cc(C)c2c(=O)[nH]c(SCC(=O)Nc3ccc(Br)cc3)nc2n1	-52.3% (active)
O=C1[C@H]2[C@@H](c3ccc(Cl)cc3)N3C(=O)N(c4cccc(F)c4)C(=O)[C@@]3(Cc3ccccc3)[C@H]2C(=O)N1C1CCCCC1	-0.596% (inactive)
COc1c(C)cc(C(O)c2ncc(-c3cccc(C(F)(F)F)c3)[nH]2)cc1C (stereo not given)	0% (inactive)
O=C(NCc1ccc2c(c1)OCO2)c1sccc1Br	10.4% (inactive)
O=C(O)c1cccc(NC(=O)c2cc(-c3cccc(Cl)c3)nc3ccccc23)c1	14.5% (inactive)
CC(C)(C)c1ccc(C(=O)N2CCC(C(=O)N3CCCCC3)CC2)cc1	7.98% (inactive)
Cc1sc2ccccc2c1CNC[C@H]1O[C@@H](n2ccc(=O)[nH]c2=O)[C@H](O)[C@@H]1O	23.7% (inactive)
CC(=O)NC(c1ccccc1)c1nc(-c2cccc(C(C)C)c2)cs1 (stereo not given)	20.2% (inactive)
O=C(Nc1cccc(C(=O)O)c1)/C(=C\c1ccccc1)NC(=O)c1ccc(Br)o1	-22% (inactive)
Cc1cc(OCCN2CCCC2)ccc1C(C)C	0% (inactive)
COc1cccc(C2=CC(=O)C[C@H](c3ccc(F)cc3)C2)c1OC	-8.44% (inactive)
S=c1[nH]nc2c3c4c(sc3ncn12)CCCC4	-92.7% (active)
COc1ccccc1NC(=O)CCN1CCN(c2ccc(Cl)cc2)CC1	-52.9% (active)
